A number with no mark means an inactive call. Records with an inconclusive call do not appear. The source made the active and inactive calls. Unless noted, calls come from the whole dose curve; as a rule, active = well fitted curve in the direction sought with a large enough effect in the repeat runs; inconclusive = weak or mixed curves; inactive = no such curve, though single readings can be large; an effect the other way counts as inactive or inconclusive.

Results on 30 molecules are retold here after PubChem BioAssay (Tox21).

The target in assay [1] is Thyrotropin-releasing hormone receptor (Homo sapiens) (UniProt P34981). As to the kind of experiment: qHTS assay to identify small molecule agonists of the thyrotropin-releasing hormone receptor (TRHR) signaling pathway (AID 1346891; calls by dose curve; note: series mostly up to about 58 µM). In short, it runs like this: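 Screening of agonists relied on calcium signalling in HEK293 cells expressing human TRHR: dye loading 2 h at 37 °C preceded compound addition and a 3-min fluorescence time course.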
Thyrotropin-releasing hormone receptor (Homo sapiens), sequence (P34981 whole entry, looked up): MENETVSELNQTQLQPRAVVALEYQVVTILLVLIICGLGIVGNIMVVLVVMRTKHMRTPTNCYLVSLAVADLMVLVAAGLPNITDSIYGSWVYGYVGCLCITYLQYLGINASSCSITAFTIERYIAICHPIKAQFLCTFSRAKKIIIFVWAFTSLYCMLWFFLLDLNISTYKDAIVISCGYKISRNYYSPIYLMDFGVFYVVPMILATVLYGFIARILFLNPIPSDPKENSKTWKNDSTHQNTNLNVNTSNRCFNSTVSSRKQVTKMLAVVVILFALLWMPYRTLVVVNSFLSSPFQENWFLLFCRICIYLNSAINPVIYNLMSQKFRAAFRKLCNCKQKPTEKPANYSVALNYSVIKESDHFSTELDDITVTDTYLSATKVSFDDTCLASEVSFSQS
A general note: Quantitative high-throughput screening tests each substance at several concentrations.

Assay [2] in a line: Human pregnane X receptor (PXR) small molecule agonists, qHTS cell viability counter screen (AID 1346977). Note: nearly all actives have a fitted effect of over 50% in size. Note: potency is the fitted concentration of half-maximal effect. In short, it runs like this:
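Tox21 qHTS format; PXR-Luc HepG2, 2,000/well, charcoal-stripped FBS 5%. Cpd exposure 24hr. Read: CellTiter-Fluor fluorescence, multiplexed with luciferase.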

A short description of assay [3]: Caspase-3/7 induction in HepG2 cells by small molecules, qHTS assay (AID 1346978). Note: nearly all actives have a fitted effect of over 15% in size. In short, it runs like this:
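Wild-type HepG2 cells, 2,000/well, settled 5 hr at 37 C and 5% CO2, then compound-treated for 17 hr; caspase-3/7 activity read by luminescent Caspase-Glo 3/7 after 30 min at room temperature.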

Assay [4] in a line: Caspase-3/7 induction in CHO-K1 cells by small molecules, qHTS cell viability counter screen (AID 1346979). Note: nearly all actives have a fitted effect of over 35% in size. Note: potency is the fitted concentration of half-maximal effect. In a few lines: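 CellTiter-Fluor viability check, qHTS format: wild-type CHO-K1, 16hr compound treatment, 1hr reagent incubation, fluorescence read.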
A short description of assay [5]: Caspase-3/7 induction in CHO-K1 cells by small molecules, qHTS assay (AID 1346980). Note: nearly all actives have a fitted effect of over 15% in size. In a few lines:
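Wild-type CHO-K1 cells exposed to compounds for 17hr at 37 C, 5% CO2. Caspase-3/7 activity then measured by Caspase-Glo 3/7 luminescence after 30min at room temperature.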

The nature of assay [6]: Caspase-3/7 induction in HepG2 cells by small molecules, qHTS cell viability counter screen (AID 1346981). For activity change, negative = cytotoxicity: series mostly up to about 92 µM. Note: nearly all actives have a fitted effect of over 30% in size. Note: potency is the fitted concentration of half-maximal effect. In short, it runs like this:
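Wild-type HepG2 cells (2,000/well) were allowed to settle for 5 hr at 37 C, 5% CO2, then dosed with compounds in DMSO by pin transfer. After 16 hr at 37 C, CellTiter-Fluor was added and fluorescence read 1 hr later.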

Assay [7] has as its target Nuclear receptor subfamily 1 group I member 2 (Homo sapiens) (UniProt O75469). The experiment in a line: Human pregnane X receptor (PXR) small molecule agonists, qHTS assay (AID 1346982). Note: nearly all actives have a fitted effect of over 35% in size. Note: potency is the fitted concentration of half-maximal effect. In short, it runs like this:
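PXR-Luc HepG2 cells (CYP3A4 promoter-driven luciferase) were seeded in medium with 5% charcoal-stripped FBS, left 5 hr at 37 C, then exposed to compounds in DMSO for 24 hr. Luminescence was read after ONE-Glo addition.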

The target in assay [8] is Nuclear receptor subfamily 1 group I member 2 (Rattus norvegicus) (UniProt Q9R1A7). The experiment in a line: Rat pregnane X receptor (rPXR) activation by small molecules, qHTS assay (AID 1346983). Note: nearly all actives have a fitted effect of over 20% in size. The note with it: rPXR luciferase reporter cells, One-Glo luminescence, 24 h; max activation: hits give high values. In short, it runs like this: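 Cell-based rPXR activation assay: rPXR cells, 2,000 per well, rested 5hr at 37 C, then exposed to compounds in DMSO for 24 hr at 37 C. Luciferase activity read by One-Glo luminescence after 30 min at room temperature.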
Nuclear receptor subfamily 1 group I member 2 (Rattus norvegicus), sequence (Q9R1A7 whole entry, looked up): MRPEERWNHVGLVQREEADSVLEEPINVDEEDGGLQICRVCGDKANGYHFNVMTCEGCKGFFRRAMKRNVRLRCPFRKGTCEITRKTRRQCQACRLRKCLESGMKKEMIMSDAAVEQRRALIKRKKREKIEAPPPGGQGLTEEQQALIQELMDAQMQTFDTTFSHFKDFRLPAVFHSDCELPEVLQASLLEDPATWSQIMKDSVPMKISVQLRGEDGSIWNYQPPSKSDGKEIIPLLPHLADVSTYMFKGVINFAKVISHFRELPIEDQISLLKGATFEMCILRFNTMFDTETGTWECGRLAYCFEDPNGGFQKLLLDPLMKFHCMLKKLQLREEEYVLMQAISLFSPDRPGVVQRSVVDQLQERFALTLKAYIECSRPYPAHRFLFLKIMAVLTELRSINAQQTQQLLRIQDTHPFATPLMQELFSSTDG

Assay [9] has as its target Nuclear receptor subfamily 1 group I member 2 (Homo sapiens) (UniProt O75469). As to the kind of experiment: CYP3A4 induction through human pregnane X receptor (PXR) by small molecules, qHTS assay (AID 1346984). Note: nearly all actives have a fitted effect of over 40% in size. In a few lines: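 DPX-2 cells (HepG2 co-transfected with PXR and CYP3A4 promoter-luciferase) treated with compounds 24 h at 37C; luciferin-IPA CYP3A4 substrate 3uM final added for 3 h, then One-Glo; luminescence read. qHTS format.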
% is set by controls: 0 for no effect and ±100 for the full control effect.

Nuclear receptor subfamily 1 group I member 2 (Homo sapiens), sequence (O75469 whole entry, looked up): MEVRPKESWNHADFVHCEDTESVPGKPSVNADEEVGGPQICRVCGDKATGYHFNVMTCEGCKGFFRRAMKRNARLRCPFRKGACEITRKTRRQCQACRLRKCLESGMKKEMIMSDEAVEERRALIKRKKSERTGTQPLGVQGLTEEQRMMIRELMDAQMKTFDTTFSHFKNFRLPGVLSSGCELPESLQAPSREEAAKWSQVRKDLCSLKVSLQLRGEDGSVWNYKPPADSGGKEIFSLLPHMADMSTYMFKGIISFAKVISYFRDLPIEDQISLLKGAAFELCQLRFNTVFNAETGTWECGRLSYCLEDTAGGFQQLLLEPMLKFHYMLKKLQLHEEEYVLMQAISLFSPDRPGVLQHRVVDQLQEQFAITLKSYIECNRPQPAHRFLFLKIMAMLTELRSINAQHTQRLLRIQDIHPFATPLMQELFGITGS

`O=C1c2ccccc2C(=O)C1c1ccc2cc(S(=O)(=O)O)cc(S(=O)(=O)O)c2n1`: the call in assay [1] was inactive. The Potency in [2] was 37.2 µM (active); in [4], 33.1 µM (active); in [6], 33.1 µM (active). The Potency entry in assay [3], in [5] and in assay [7] was “inactive” in each case.
Take `COC(=O)c1cc(Cl)ccc1[N+](=O)[O-]`: in assay [1], the call was inactive. The Potency result in assay [2], in [3], in assay [4] and in assay [5] was “inactive” each time.
For `CC(C)Oc1ccccc1O`, the molecule was classed as inactive in assay [1]. The Potency result in assay [2], in assay [3], in assay [4], in [5], in assay [6] and in assay [7] was “inactive” each time.
Take `CC(C)=CCCC(C)C=O` (stereo unspecified): the call in assay [1] was inactive. The Potency result in assay [2], in assay [3], in [4], in [5], in assay [6] and in assay [7] was “inactive” in each case.
As to `C(/C=C/C=C/Nc1ccccc1)=Nc1ccccc1`, in assay [1], the result was inactive. Besides, the Potency entry in assay [2], in assay [3], in [4] and in assay [5] was “inactive” in each case.
Take `Cc1ccc(Cl)c(OCC(O)CNC(C)(C)C)c1` (stereo unspecified): in assay [1], the result was inactive. For the same molecule, the Potency result in assay [2], in [3], in assay [4], in assay [5] and in assay [6] was “inactive” each time.
Take `Cc1ccc2ccccc2c1[N+](=O)[O-]`: the molecule was classed as inactive in assay [1]. In addition, the Potency result in assay [2], in assay [3], in [4], in assay [5] and in [6] was “inactive” throughout.
`CCCCCCCCCCCCCCCCCCCl`: the activation in assay [1] was -0.417% [at 5.23 µM]; in assay [7], 17.1% [at 8.39 µM]. Moreover, the results for the activity change, negative = cytotoxicity in [2], in assay [4] and in [6] were -2.79% [at 8.39 µM], -4.93% [at 8.39 µM] and -0.332% [at 8.39 µM], respectively. In addition, the caspase activation in assay [3] is 0.121% [at 8.39 µM]. Besides, the caspase-3/7 activation in assay [5] was -1.95% [at 8.39 µM].
In the case of `O=P(c1ccccc1)(c1ccccc1)c1ccccc1`, in [1], the outcome was inactive. The Potency result in assay [2], in [3], in [4], in assay [5] and in [6] was “inactive” each time. Further, the Potency in assay [7] was 27.3 µM (active).
For `COc1ccnc2c1CCCCC2S(=O)c1nc2ccccc2[nH]1` (stereo unspecified), the outcome in assay [1] was inactive. The Potency result in assay [2], in assay [3], in [4], in assay [5] and in [6] was “inactive” in each case. In addition, the Potency in [7] is 29.8 µM (active).
As to `Clc1ccccc1-c1nc(-c2ccncc2)no1`, in [1], the outcome was inactive. In addition, the Potency result in [2], in assay [3], in [4], in assay [5] and in [6] was “inactive” throughout. In addition, in assay [7], the Potency was 5.31 µM (active).
`C=CC(C)CCC=C(C)C` (stereo unspecified): the molecule was called inactive in assay [1]. In addition, the Potency result in assay [2], in assay [3], in assay [4], in [5], in assay [6] and in assay [7] was “inactive” in each case.
For the molecule `COc1cc(CNC(=O)CCCC/C=C/C(C)C)ccc1O`, the result in [1] was inactive. Moreover, the Potency entry in [2], in [3], in [4], in [5] and in assay [6] was “inactive” in each case. Moreover, the Potency in [7] was 33.5 µM (active).
In the case of `C=C(C)C(=O)OCCCCCCCCCCOC(=O)C(=C)C`, the call in assay [1] was inactive. The Potency result in assay [2], in [3], in [4], in [5], in [6] and in assay [7] was “inactive” in each case.
Consider `C[Si](C)(C)O[Si](C)(C)O[Si](C)(C)C`, for which the result in [1] was inactive. The Potency entry in [2], in [3], in assay [4], in assay [5], in assay [6] and in assay [7] was “inactive” throughout.
As to `C=CC(O)CCCCC` (stereo unspecified), in assay [1], the call was inactive. Besides, the Potency entry in [2], in assay [3], in assay [4], in [5], in [6] and in assay [7] was “inactive” throughout.
As to `O=c1c2ccccc2oc2ccccc12`, in assay [1], the molecule was called inactive. Further, the Potency result in [2], in assay [3], in assay [4], in assay [5], in assay [6] and in [7] was “inactive” each time.
For `COc1ccc(/C=C/S(=O)(=O)NC(=O)c2ccc(C)cc2Cl)cc1`, the result in assay [1] was inactive. Further, the Potency result in assay [2], in assay [3], in assay [4], in assay [5] and in assay [6] was “inactive” each time. Also, the Potency in [7] was 27.3 µM (active).
Regarding `Cc1c(Cl)cccc1[N+](=O)[O-]`, the result in assay [1] was inactive. The Potency result in [2], in assay [3], in [4], in assay [5], in [6] and in assay [7] was “inactive” throughout.
On to `CC(C)(C)NCC(O)COc1ccc(NC(=O)NC2CCCCC2)cc1` (stereo unspecified), for which the molecule was classed as inactive in assay [1]. For the same molecule, the Potency entry in assay [2], in assay [3], in [4], in [5], in assay [6] and in [7] was “inactive” in each case. For the same molecule, the Potency result in assay [9] was “inactive”. In assay [8], the max activation was 0.0743%.
For `Nc1ccc(-c2ccc(F)cc2)cc1`, the molecule was classed as inactive in assay [1]. The Potency result in [2], in [3], in [4], in [5] and in [6] was “inactive” each time. Further, the Potency in [7] was 30.6 µM (active).
With `CC(O)CN` (stereo unspecified), the molecule was called inactive in [1]. The Potency entry in assay [2], in [3], in [4], in assay [5], in [6] and in [7] was “inactive” throughout.
For `C[C@H](CN1CCCC1)C(=O)c1ccc(C(F)(F)F)cc1`, the result in assay [1] was inactive. The Potency result in [2], in assay [3], in assay [4], in assay [5] and in assay [6] was “inactive” each time. In addition, the Potency in assay [7] was 26.6 µM (active).
For `O=C(O)c1ccccc1[N+](=O)[O-]`, in [1], the result was inactive. For the same molecule, the Potency entry in [2], in assay [3], in [4], in assay [5], in assay [6] and in [7] was “inactive” each time.
With `CCCCCCOC(=O)c1ccccc1`, in [1], the molecule was called inactive. Further, the Potency entry in [2], in assay [3], in assay [4], in assay [5], in assay [6] and in assay [7] was “inactive” throughout.
Consider `C/C(=C\C(C)CC(C)CC(C)C)C1CC(=O)OC1=O` (stereo unspecified), for which, in [1], the molecule was classed as inactive. The Potency result in assay [2], in [3], in [4], in assay [5], in assay [6] and in assay [7] was “inactive” throughout.
In the case of `CCCCCCCCCCCCCCCCC(=O)O`, the molecule was called inactive in assay [1]. The Potency result in [2], in assay [3], in assay [4], in [5], in assay [6] and in assay [7] was “inactive” throughout.
On to `C=CC(C)(O)CC/C=C(/C)CCC=C(C)C` (stereo unspecified), for which the outcome in assay [1] was inactive. In addition, the Potency entry in assay [2], in [3], in assay [4], in assay [5] and in [6] was “inactive” in each case. In addition, the Potency in assay [7] is 54.5 µM (active).
Turning to `O=c1[nH][nH]c2ccccc12`, in assay [1], the outcome was inactive. In addition, the Potency entry in [2], in assay [3], in assay [4], in assay [5], in assay [6] and in assay [7] was “inactive” throughout.
Turning to `CCCC(=O)OCCC(C)C`, the molecule was called inactive in [1]. The Potency result in assay [2], in assay [3], in assay [4], in [5], in assay [6] and in assay [7] was “inactive” in each case.
